MIN6 prolif: inducers of MIN6 beta-cell proliferation, primary screen, ATP luminescence, uHTS | proliferation, % at 10 µM | 330,000 compounds, 0.29% hits | AID 2380, 2010 | MIN6 cells proliferation, ATPlite luminescence, 48 h; cells starved in 0.2% serum; 100% = growth in 10% serum;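 active = compounds whose signal lies at least 3.5 SD above the mean of all wells on their plate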;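 also: 0% = DMSO-treated cells in low-serum medium and 100% = 10% serum control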
Calpain2 inh: inhibitors of pig calpain II, primary screen, biochemical, fluorogenic peptide substrate, 1536-well. purified calpain II, 30 min. inhibition, % at 16 µM. 220,000 compounds, 0.37% hits;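 active = inhibition above about 50%, limit read from the data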
Cardio protect: cardioprotection against H2O2-induced cell death, primary screen, uHTS, H9c2 cells, ATPLite luminescence; AID 588492, 2011; H9c2 cardiomyocytes, H2O2 injury protection, 2 h; protection from H2O2 cell death, % at 20 µM; 360,000 compounds, 0.63% hits;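 active = compounds giving at least 50% protection of heart cells from peroxide-induced death in the single-dose screen, raw or plate-pattern-corrected value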;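 also: 0% = DMSO wells with peroxide and 100% = DMSO wells without peroxide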
FAS TE block: FAS thioesterase domain inhibitors, primary screen, biochemical, fluorescence intensity, uHTS; 360,000 compounds, 0.67% hits; inhibition, % at 15 µM; AID 602261, 2012; Fatty acid synthase (Homo sapiens), P49327; recombinant FAS-TE, OMFH fluorogenic substrate, fluorescence endpoint;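 active = compounds whose normalised, plate-corrected inhibition of enzyme fluorescence in the single-dose primary screen is 50% or more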;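 also: 0% = DMSO with enzyme and 100% = substrate without enzyme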
aDG glyco act: activators of alpha-DG glycosylation, primary screen, uHTS, Pro5-aDG cells, AlphaScreen. 360,000 compounds, 0.22% hits. activation, % at 10 µM. alpha-DG glycosylation AlphaScreen (IIH6); 0% Pro5, 100% B10-LARGE cell signal. AID 624168, 2012;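 active = activation of at least 8% versus controls, or a plate z-score of at least 8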;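 also: Pro5 are CHO cells carrying HIG-tagged alpha-DG that lacks glycosylation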
TAG inh: inhibitors of triacylglycerol accumulation, primary screen, cell-based, uHTS, fluorescence, H9c2; H9c2 cells, Nile Red lipid (TAG) fluorescence; cells loaded with 200 µM oleic acid; inhibition, % at 12.5 µM; 230,000 compounds, 0.66% hits; AID 651582, 2012;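 active = pattern-corrected inhibition of lipid staining of at least 50% with the nuclear-stain viability signal not falling by more than 50%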;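 also: 0% = DMSO wells and 100% = triacsin C control wells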
FAS-TE inh conf: FAS thioesterase domain inhibitors, confirmation, biochemical, fluorescence intensity, single concentration; 2,300 compounds, 45% hits; shares compounds with FAS TE block; inhibition, % at 15 µM; recombinant FAS-TE, OMFH fluorogenic substrate;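 active = compounds inhibiting the enzyme by at least 50% at 15 µM in any one of the replicates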;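 also: 0% = enzyme with DMSO only and 100% = wells lacking enzyme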
* hit, by the source's call; . = no result given. Shown are actives, neighbours in structure and some others; about 2.3% of the full set was active somewhere.

SMILES	MIN6 prolif	Calpain2 inh	Cardio protect	FAS TE block	aDG glyco act	TAG inh	FAS-TE inh conf
Cc1ccc([N+](=O)[O-])cc1NC(=O)c1ccc(C(C)(C)C)cc1	-2	44	-1	68*	0	.	72*
Cc1ccc(C)c(N(CC(=O)NCc2ccco2)C(=O)CNS(=O)(=O)c2ccccc2)c1	1	.	-4	3	0	.	.
COc1cccc(CN(C)C(=O)C2CCCN(C(=O)c3ccc(Cl)cc3)C2)c1 (centres undefined)	.	.	13	-11	0	6	.
CSc1ccc(CN2C(=O)C(F)(F)Oc3c(C(C)=O)cccc32)cc1	.	.	-8	52*	1	-6	59*
CC(C)(C)NC(=O)CC1C[C@H](C(=O)N2CCOCC2)[C@@]2(CCC3CCCC3)c3[nH]c4ccccc4c3CCN2C1=O (some centres undefined)	-3	.	1	81*	0	9	76*
O=C(CN1C(=O)c2cccc3cccc(c23)C1=O)NCCN1CCOCC1	-1	-8	8	-7	0	9	.
COc1ccc(C2CC(c3ccccc3)=NN2S(=O)(=O)c2ccc(C)cc2)c(OC)c1 (centres undefined)	0	-9	-8	58*	0	-21	12
CCC(C(=O)NCc1ccccc1)n1c(C2CCN(C(C)=O)CC2)nc2ccccc21 (centres undefined)	.	.	.	.	0	.	.
CCCNC(=O)C1(C)CCCN(C(=O)c2cc(C(C)(C)C)nn2C)C1 (centres undefined)	.	.	-1	-6	0	0	.
Cc1ccc(/C=C/c2ccc(=O)n(Cc3ccc(F)cc3)n2)cc1	-4	-93	-16	50*	0	-1	39*
O=C(CNC(=O)c1ccccc1)N/N=C/c1cc(Br)ccc1O	-2	-128	59*	54*	1	.	44*
COC(=O)C[C@H]1CC[C@H](NC(=O)Nc2ccccc2OC)[C@@H](CO)O1	.	.	.	.	0	.	.
CN(C)c1nc(N2CCN(c3ccccc3)CC2)c(C#N)c(=O)o1	-1	-16	3	17	0	-1	.
COc1ccc(N(C(=O)c2ccncc2)S(=O)(=O)c2cccs2)cc1	0	16	30	1	0	0	.
Cc1ccc(NC2(c3nnnn3-c3c(C)cccc3C)CCCCC2)cc1	-6	30	-6	54*	0	.	30
COc1ccc(NC(=O)c2cc(-c3ccncc3)nc3ccccc23)c(OC)c1	1	.	24	-2	0	-16	.
Cc1ccc(S(=O)(=O)c2nnn3c2nc(N2CCC(C(N)=O)CC2)c2ccccc23)cc1C	-2	.	2	53*	0	.	61*
NS(=O)(=O)c1ccc(N/N=C/c2ccccc2C(=O)O)c([N+](=O)[O-])c1	1	-7	5	-4	0	3	.
CCCCn1c(N)c(N(CC(C)C)C(=O)CSC(C)C(=O)Nc2cc(C)on2)c(=O)[nH]c1=O (centres undefined)	8	.	3	-4	0	-7	.
COc1ccc(/C=C2\SC(=O)N(CCNC(=O)C3CCN(S(=O)(=O)c4cccs4)CC3)C2=O)cc1	1	-12	-17	54*	0	.	16
COc1ccc(Cc2c(-c3ccc(Cl)cc3)nc3c(C)cc(Br)cn23)c(C)c1	.	.	2	10	0	.	.
O=C(Nc1cccc(C(F)(F)F)c1)c1csc(-c2ccncc2)n1	-2	17	4	7	0	1	.
CCN(CC)C(=O)C1CCCN(c2ccc([N+](=O)[O-])cc2/C=N/NC(=O)c2ccccc2)C1 (centres undefined)	1	-21	42	85*	0	.	56*
CCOC(=O)C1CCCN(c2nc3c(C)cccn3c(=O)c2/C=C(\C#N)C(=O)NCc2ccco2)C1 (centres undefined)	0	3	25	52*	0	-14	54*
CN1CCN(C2CN(Cc3cn(Cc4ccc(Cl)cc4)nn3)S(=O)(=O)C2)CC1 (centres undefined)	.	.	.	-11	0	.	.
SMILES	MIN6 prolif	Calpain2 inh	Cardio protect	FAS TE block	aDG glyco act	TAG inh	FAS-TE inh conf
CN(C(=O)Nc1ccc(Cl)cc1Cl)[C@H]1c2cc(Br)ccc2OC[C@H]1CO	-4	8	-1	50*	0	.	50*
CC(Cc1ccccc1)NC(=O)c1ccc([N+](=O)[O-])cc1 (centres undefined)	-2	-8	-3	22	0	2	.
CCCCc1ccc(C2C3=C(CC(C)(C)CC3=O)NC3=C2C(=O)c2ccccc23)cc1 (centres undefined)	0	-28	-7	63*	2	.	11
CCN1CCN(c2cc(C)c3cc(NC(=O)c4ccncc4)ccc3n2)CC1	-5	19	19	-10	0	6	.
CC1=CC(=O)CC(C)(C)[C@@]1(O)/C=C/[C@@H](C)O[C@@H]1O[C@H](CO)[C@@H](O)[C@H](O)[C@H]1O	1	.	0	-6	0	.	.
COc1ccc([C@@H]2[C@@H]3C(=O)N(C(C)(C)C)C(=O)[C@@H]3[C@]3(CC(C)C)C(=O)N(c4cccc(Br)c4)C(=O)N23)cc1	-7	.	-6	58*	1	15	40
COc1ccc(C2=Nc3ccccc3N(C(=O)c3cccnc3)C2C(=O)NC2CCCC2)cc1 (centres undefined)	.	.	.	.	0	.	.
O=C(NC(NC(=S)Nc1c(Cl)cccc1Cl)C(Cl)(Cl)Cl)c1cccc([N+](=O)[O-])c1 (centres undefined)	0	-7	-14	55*	4	.	7
Cn1ccnc1/C(=N\NC(=O)c1ccccc1)c1cccc([N+](=O)[O-])c1	-5	-13	6	23	0	8	.
CCc1ccc(C2(O)CC(C(F)(F)F)=NN2C(=O)Cc2ccc([N+](=O)[O-])cc2)cc1 (centres undefined)	-6	-10	2	52*	0	-15	18
CCN1C(=O)[C@@H]2[C@@H](c3ccc(-c4ccc(OC)cc4)c(OC)c3)N3CCCC[C@@]3(C(=O)OC)[C@@H]2C1=O	-7	.	5	51*	0	2	-4
CCOC1=C2[C@@H](CN(S(=O)(=O)c3ccc(C)cc3)[C@H]2c2cccc3ccccc23)[C@H]2C(=O)N(Cc3ccccc3)C(=O)[C@H]2C1	.	.	0	60*	0	.	17
CNC(=S)N1N=C(c2ccc(C)cc2)CC1c1cc(OC)ccc1OC (centres undefined)	-4	-11	-4	24	-1	-12	.

High-throughput results deposited in PubChem BioAssay by several laboratories.
